# The list is not random: actives were taken first. Their share in the collection is about 21%.
# Shiga toxin inh – A qHTS for Small Molecule Inhibitors of Shiga Toxin; Vero cells, Shiga toxin protein synthesis inhibition reporter; inhibition, % at 38.7 µM; 290,000 compounds, 9.2% hits; in the data active = inhibition mostly above about 28%, no sharp cut-off; inactive = mostly below about 43%; note: 0% is about no effect
# SARS PLpro yeast-1 – qHTS of Yeast-based Assay for SARS-CoV PLP | Potency, µM (doses to about 32.9 µM), for the others: at the top dose activity, positive = growth rescue, hits mostly activators | S. cerevisiae expressing SARS-CoV PLpro, growth rescue | 330,000 compounds, 0.19% hits; note: potency is the fitted concentration of half-maximal effect; 0% is about no effect; nearly all actives have a fitted effect of over 55% in size
# Pf growth 48h – Primary qHTS for delayed death inhibitors of the malarial parasite plastid, 48 hour incubation; P. falciparum luciferase growth in erythrocytes, 48 h; Potency, µM (titrated, usually from 28.7 µM), for the others: at the highest dose activity change, negative = inhibition, usual class: inhibitors; 310,000 compounds, 5.9% hits; active = well fitted inhibition curve with a large enough effect; inconclusive = small, poorly fitted or top-dose-only effect, or another doubt; inactive = no such curve, though single readings can be large or run the other way; note: potency is the fitted concentration of half-maximal effect; % is set by controls: 0 for no effect and ±100 for the full control effect
#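 Luminescence readout; reporter = integrated firefly luciferase in P. falciparum. RBC culture at 2% hematocrit, 0.1% parasitemia final, 37 C/5% CO2; decreased signal taken as growth inhibition.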
# Cycloheximide cs – Cycloheximide Counterscreen for Small Molecule Inhibitors of Shiga Toxin; cell reporter, cycloheximide protein synthesis inhibition counterscreen; max response, %; 300,000 compounds, 12% hits; in the data active = max response mostly above about 13%, no sharp cut-off; inactive = mostly below about 14%; note: read at 38.3 µM for the half of the compounds with a filed dose; 0% is about no effect
# Pf growth 96h – Primary qHTS for delayed death inhibitors of the malarial parasite plastid, 96 hour incubation. P. falciparum luciferase reporter growth, 96 h. Potency, µM (highest dose often 28.7 µM), for the others: at the top dose activity change, negative = inhibition, actives largely listed as inhibitors. 320,000 compounds, 6.9% hits; active = well fitted inhibition curve with a large enough effect; inconclusive = small, poorly fitted or top-dose-only effect, or another doubt; inactive = no such curve, though single readings can be large or run the other way; note: potency is the fitted concentration of half-maximal effect; % is set by controls: 0 for no effect and ±100 for the full control effect
#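 Compounds incubated with erythrocytes infected by luciferase-expressing P. falciparum (2% hematocrit, 0.05% parasitemia final) for 96 hours, 37 C in 5% CO2. Growth inhibition scored as decreased luciferase luminescence.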
# NS1 inh – qHTS Assay for Inhibitors of Influenza NS1 Protein Function; Potency, µM (top dose mostly 46.1 µM), without a hit: top-dose activity, positive = more growth; 270,000 compounds, 0.4% hits; AID 2326, 2010; note: potency is the fitted concentration of half-maximal effect; actives are rising curves; nearly all actives have a fitted effect of over 50% in size
#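 Growth recovery, yeast-based: influenza A NS1 expressed in S. cerevisiae causes slow growth, and suppressors are detected by OD600. The parent strain without NS1 is used as positive control.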
# Flu NS1 inh – Assay for Inhibitors of Influenza NS1 Protein Function: Hit Validation. influenza NS1 function cell assay, 15-point titration. shares compounds with NS1 inh. 1,400 tested, under 10 active. activity change, negative = inhibition, % at 32.9 µM; note: 0% is about no effect
# Flu PR8 replic – Assay for Inhibitors of Influenza NS1 Protein Function: Influenza virus replication assay in MDCK cells infected with virus A/PR/8/34. virus titer (log TCID50), log10 TCID50 at 5 µM. MDCK infected influenza A/PR/8/34, virus titer TCID50; stronger effect = lower value. 95 compounds, 30% hits. shares compounds with NS1 inh; call rule not given here
# SARS PLpro yeast-2 – qHTS of Yeast-based Assay for SARS-CoV PLP: Hit Validation; shares compounds with SARS PLpro yeast-1; yeast expressing SARS-CoV PLpro, growth phenotype rescue; calls only; 1,000 compounds, 19% hits; call rule not given here
# The depositor's hits bear a star; i = inactive; ? = inconclusive; . = not tested or not shown; + = active, no number; [ ] = another dose, or the depositor's remark. Unless noted, calls come from the whole dose curve.
SMILES,Shiga toxin inh,SARS PLpro yeast-1,Pf growth 48h,Cycloheximide cs,Pf growth 96h,NS1 inh,Flu NS1 inh,others
O=C1OC(c2ccco2)=N/C1=C\c1ccc(-c2cccc(C(F)(F)F)c2)o1,-9,26%,-4%,1,40%,19%,.,
CCc1nnc(NS(=O)(=O)c2ccc(NCc3cc(Cl)ccc3O)cc2)s1,3,2%,13%,-8,40%,8%,.,
Cc1c(C(=O)O)oc2ccc(S(=O)(=O)NCCC3=CCCCC3)cc12,6,7%,?,0,?,10µM*,17,
O=c1[nH]c(=S)n(-c2ccc(Br)cc2)c(O)c1C=Nc1ccc(N2CCOCC2)cc1,0,-12%,41%,16*,-13%,7.9µM*,6,
COc1ccc(-c2cn[nH]c2-c2ccc(OCc3ccc([N+](=O)[O-])cc3)cc2O)cc1OC,-4,6%,10µM*,1,9.3µM*,?,-14,
Cc1ccc2c(C)nc(/N=C(\N)NC(=O)N3c4ccccc4Sc4ccccc43)nc2c1,-7,-23%,13µM*,0,-103%,?,2,
CN(C(=O)/C=C/c1ccc([N+](=O)[O-])s1)c1ccccc1,64,-2%,?,10,?,.,.,
COc1ccc(CCn2cnc(=O)c(C#N)c2C)cc1OC,2,-4%,8%,7,16%,.,.,
CC1CC(C)CN(CCCNC(=O)c2ccc3c(c2)N(Cc2ccccc2)C(=O)c2ccccc2S3=O)C1 (stereo not drawn),-22,7%,?,-14,53%,4%,.,
CC(=O)N/C(=C\c1cccc([N+](=O)[O-])c1)C(=O)NC1CCCCC1,61*,?,9%,49*,-14%,11µM*,5,SARS PLpro yeast-2=i
Cc1cccc2sc(NNC(=O)c3ccc(S(=O)(=O)N4CCc5ccccc5C4)cc3)nc12,8,10µM*,?,7,5.2µM*,13µM*,?,SARS PLpro yeast-2=+
CC(CN1CCCCC1)OC(=O)c1ccco1 (stereo not drawn),-2,0%,15%,-7,?,6%,.,
O=C(Cn1c(NCCO)nc2ccccc21)NCCc1ccc(F)cc1,-10,?,?,7,1%,1µM*,-4,SARS PLpro yeast-2=i
COc1cccc(-c2c(C(=O)N/N=C(\C)c3cccs3)nnn2-c2nonc2N)c1,-9,-1%,-20%,-2,-11%,?,.,
COc1cccc(-n2c(SCc3cc(=O)oc4cc(O)c(O)cc34)nc3ccccc3c2=O)c1,13,14µM*,34%,-3,?,?,-15,SARS PLpro yeast-2=i
Nc1ccc(S(N)(=O)=O)cc1N,63,3%,137%,38,221%,4.5µM*,19,
CCOC(=O)c1cccc(N2C(N)=NC(N)=NC2(C)C)c1,61,3%,?,-4,8%,-3%,.,
CCOC(=O)N1CCN(S(=O)(=O)c2ccc(C(=O)NNc3nc4c(C)cccc4s3)cc2)CC1,7,7.9µM*,?,-2,?,10µM*,?,SARS PLpro yeast-2=+
COC(=O)c1ccc(N2CCN(CCNC(=O)Nc3ccc(OC)cc3)CC2)cc1,6,?,?,3,-13%,13%,.,SARS PLpro yeast-2=i
CCOC(=O)c1[nH]c(C)c(C(=O)Nc2ccc3c(c2)CCC3)c1C,14,0%,-16%,10,2%[5.75 µM],-47%,.,
Nc1nnc(SCC(=O)Nc2cccc(S(=O)(=O)N3CCCCC3)c2)s1,.,1%,?,.,?,.,.,
NC(=O)[C@H]1CC2(CC(c3cccc(NC(=O)CC(c4ccccc4)c4ccccc4)c3)=NO2)CN1C(=O)CC(c1ccccc1)c1ccccc1 (stereo partly drawn),-3,2%,12µM*,-4,?,7.1µM*,12,Flu PR8 replic=8
C=COCCNC(=S)N1CCOCCOCCN(C(=S)NCCOC=C)CCOCC1,8,2%,?,-11,12%,.,.,
CC(C)[C@H](NC(=O)[C@H](CC(=O)O)NC(=O)CNC(=O)[C@@H](N)CCCN=C(N)N)C(=O)O,4,.,.,-4,.,.,.,
O=C1N/C(=C/c2cccs2)C(=O)N1Cc1ccc(Br)cc1,-32,-4%,-22%,16,41%,.,.,
SMILES,Shiga toxin inh,SARS PLpro yeast-1,Pf growth 48h,Cycloheximide cs,Pf growth 96h,NS1 inh,Flu NS1 inh,others
NC(=O)[C@@H]1CC2(CC(c3cccc(NC(=O)CC(c4ccccc4)c4ccccc4)c3)=NO2)CN1C(=O)c1ccc(Cl)cc1 (stereo partly drawn),-5,1%,?,-3,?,4µM*,0,
COc1cc(/C=N/NC(=O)c2cc3ccccc3cc2O)ccc1OCCN1CCCCC1,+,13%,?,42*,?,11µM*,-24,
CC(C)Nc1nc2c(c(=O)n(C)c(=O)n2C)n1C,2,0%,21%,-3,-3%,4%,.,
CNC(=S)N/N=C(\C)c1ccc2c(c1)OCO2,26,22%,24%,5,?,.,.,
c1ccc(CCNC2=NCCCS2)cc1,0,-5%,?,4,?,?,-9,
O=C(NNC(=O)c1ccncc1)Nc1ccccc1,-8,2%,23%,-6,2%,-3%,.,
Cc1cc(C)c(C(=O)COC(=O)CN2C(=O)NC3(CCCC3)C2=O)cc1C,.,1%,.,.,.,.,.,
CN(C)S(=O)(=O)c1ccc(C(=O)NCc2ccc3[nH]c4c(c3c2)CCCC4)cc1,-5,3.5µM*,-21%,-3,?,16µM*,11,SARS PLpro yeast-2=+
COc1ccccc1NC(=S)NNC(=O)c1cc(C)n(C)n1,4,?,.,7,58%,0%,.,SARS PLpro yeast-2=i
CCOC(=O)N1CCN(S(=O)(=O)c2ccc(C(=O)NNc3nc4ccc(Cl)cc4s3)cc2)CC1,-13,10µM*,0%,1,?,7.9µM*,-16,SARS PLpro yeast-2=+

# High-throughput results: PubChem, National Center for Advancing Translational Sciences (NCATS)
